The target in assay [1] is Glucocorticoid receptor (Homo sapiens) (UniProt P04150). The experiment in a line: ATG_GR_TRANS: Attagene TRANS-FACTORIAL HepG2 Assay for human Glucocorticoid Receptor (GR) (AID 2282978; active = hit-call score of the fitted dose curve at least 0.9, where 1 is the maximum;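 also: activators score as hits since higher reporter transcript over DMSO is fitted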). As to conditions: HepG2 Attagene TRANS GR reporter, mRNA transcription. In a few lines: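 HepG2 cells transiently transfected with multiplexed reporter units in which chimeric NR-GAL4 proteins drive GAL4-UAS reporters; 24 h compound exposure. Reporter mRNA measured by RT-PCR, 6-FAM labelling, HpaI digestion and capillary electrophoresis; gain-of-signal fitted versus DMSO.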
Sequence of Glucocorticoid receptor (Homo sapiens) (P04150 whole entry, looked up, the tested form may be a part): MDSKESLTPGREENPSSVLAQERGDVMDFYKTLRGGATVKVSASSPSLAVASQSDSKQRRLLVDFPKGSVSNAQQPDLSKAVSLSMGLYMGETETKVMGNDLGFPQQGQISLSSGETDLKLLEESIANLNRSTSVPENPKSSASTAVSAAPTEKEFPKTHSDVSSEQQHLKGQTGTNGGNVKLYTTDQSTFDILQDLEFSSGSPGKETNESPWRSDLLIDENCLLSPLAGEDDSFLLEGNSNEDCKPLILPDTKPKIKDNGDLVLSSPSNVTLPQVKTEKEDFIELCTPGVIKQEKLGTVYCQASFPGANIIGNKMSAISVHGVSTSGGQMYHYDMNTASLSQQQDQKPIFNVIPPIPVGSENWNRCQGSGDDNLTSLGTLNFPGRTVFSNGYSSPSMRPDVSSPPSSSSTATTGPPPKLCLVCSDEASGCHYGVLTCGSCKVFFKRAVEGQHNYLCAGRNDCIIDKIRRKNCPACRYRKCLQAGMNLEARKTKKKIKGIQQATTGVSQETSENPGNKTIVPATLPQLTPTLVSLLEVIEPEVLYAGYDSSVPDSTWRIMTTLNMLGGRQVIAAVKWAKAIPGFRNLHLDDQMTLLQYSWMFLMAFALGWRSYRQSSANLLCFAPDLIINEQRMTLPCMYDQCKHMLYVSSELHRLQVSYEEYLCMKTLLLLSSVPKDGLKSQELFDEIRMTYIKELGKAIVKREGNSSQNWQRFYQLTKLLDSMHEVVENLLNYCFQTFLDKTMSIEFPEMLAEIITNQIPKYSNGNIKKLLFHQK

Assay [2] concerns the target Bile acid receptor (Homo sapiens) (UniProt Q96RI1). The experiment in a line: ATG_FXR_TRANS: Attagene TRANS-FACTORIAL HepG2 Assay for Farnesoid X Receptor (FXR) (AID 2282979; active = hit-call score of the fitted dose curve at least 0.9, where 1 is the maximum;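 also: hits raise reporter mRNA above DMSO so AC50 marks FXR activation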). As to conditions: HepG2 Attagene TRANS FXR-GAL4 reporter transcription. The essentials: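 Chimeric FXR-GAL4 activity in transiently transfected human HepG2 liver cells is scored as induction of reporter mRNA after 24 h of dosing. Detection uses RT-PCR with fluorescent labelling and capillary electrophoresis, with DMSO serving as baseline.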

The target of assay [3] is Oxysterols receptor LXR-alpha (Homo sapiens) (UniProt Q13133). Description: ATG_LXRa_TRANS: Attagene TRANS-FACTORIAL HepG2 Assay for human Liver X Receptor alpha (LXRa) (AID 2282980; active = hit-call score of the fitted dose curve at least 0.9, where 1 is the maximum). As to conditions: HepG2 Attagene TRANS reporter, LXRa transactivation. In a few lines:
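Transient HepG2 transfectants, 24 h dosing, RT-PCR/CE mRNA reporter quantitation; gain-of-signal vs DMSO.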

The target of assay [4] is Nuclear receptor subfamily 4 group A member 2 (Homo sapiens) (UniProt P43354). The experiment in a line: ATG_NURR1_TRANS: Attagene TRANS-FACTORIAL HepG2 Assay for human Nuclear Receptor Related Protein 1 (NURR1) (AID 2282985; active = hit-call score of the fitted dose curve at least 0.9, where 1 is the maximum). As to conditions: HepG2 Attagene TRANS reporter, mRNA readout. The essentials: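 HepG2 / transient MRTU transfection / 24 h compound exposure / RT-PCR + CE fluorescence of reporter mRNA / gain-of-signal vs DMSO.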
Sequence of Nuclear receptor subfamily 4 group A member 2 (Homo sapiens) (P43354 whole entry, looked up): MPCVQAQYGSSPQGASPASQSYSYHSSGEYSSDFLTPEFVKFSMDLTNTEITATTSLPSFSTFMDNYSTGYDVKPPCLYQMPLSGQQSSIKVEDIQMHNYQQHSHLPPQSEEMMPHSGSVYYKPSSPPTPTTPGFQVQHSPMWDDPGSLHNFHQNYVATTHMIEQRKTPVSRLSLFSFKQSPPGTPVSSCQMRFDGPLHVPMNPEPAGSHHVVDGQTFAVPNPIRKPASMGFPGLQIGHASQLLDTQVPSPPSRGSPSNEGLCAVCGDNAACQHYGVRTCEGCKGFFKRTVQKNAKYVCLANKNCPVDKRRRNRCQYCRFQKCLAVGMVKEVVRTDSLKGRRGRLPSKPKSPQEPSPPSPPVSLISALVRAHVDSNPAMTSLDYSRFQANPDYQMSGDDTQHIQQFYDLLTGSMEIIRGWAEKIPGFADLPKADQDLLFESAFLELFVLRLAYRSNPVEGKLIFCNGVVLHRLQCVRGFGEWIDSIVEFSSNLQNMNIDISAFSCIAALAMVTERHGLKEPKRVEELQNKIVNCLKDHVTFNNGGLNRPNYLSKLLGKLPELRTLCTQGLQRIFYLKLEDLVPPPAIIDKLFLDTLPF

The target of assay [5] is Transcriptional activator Myb (Homo sapiens) (UniProt P10242). Description: ATG_Myb_CIS: Attagene CIS-FACTORIAL HepG2 Assay for human Myeloblastosis (Myb) Proto-Oncogene Transcription Factor (AID 2282986). As to conditions: HepG2 Attagene CIS-FACTORIAL Myb reporter transcription; actives raise or lower the signal. In a few lines:
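HepG2 cells were transiently transfected with cis-regulated multiple reporter transcription units reflecting endogenous Myb activity, then exposed to compound for 24 hours. Reporter mRNA was measured by RT-PCR with capillary electrophoresis; bidirectional fitting versus DMSO baseline.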

Assay [6] deals with Nuclear respiratory factor 1 (Homo sapiens) (UniProt Q16656). The experiment in a line: ATG_NRF1_CIS: Attagene CIS-FACTORIAL HepG2 Assay for human Nuclear Respiratory Factor 1 (NRF1) Orphan Gene (AID 2282987). As to conditions: HepG2 NRF1 cis-element reporter, Attagene multiplex; actives raise or lower the signal. The essentials: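 HepG2 cells transiently transfected with multiple reporter transcription units under cis-regulatory promoter control, so endogenous transcription-factor activity is read. After 24 h compound exposure, reporter mRNA quantified by RT-PCR, fluorescent labelling, HpaI digestion and capillary electrophoresis; bidirectional fitting versus DMSO.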
Sequence of Nuclear respiratory factor 1 (Homo sapiens) (Q16656 whole entry, looked up): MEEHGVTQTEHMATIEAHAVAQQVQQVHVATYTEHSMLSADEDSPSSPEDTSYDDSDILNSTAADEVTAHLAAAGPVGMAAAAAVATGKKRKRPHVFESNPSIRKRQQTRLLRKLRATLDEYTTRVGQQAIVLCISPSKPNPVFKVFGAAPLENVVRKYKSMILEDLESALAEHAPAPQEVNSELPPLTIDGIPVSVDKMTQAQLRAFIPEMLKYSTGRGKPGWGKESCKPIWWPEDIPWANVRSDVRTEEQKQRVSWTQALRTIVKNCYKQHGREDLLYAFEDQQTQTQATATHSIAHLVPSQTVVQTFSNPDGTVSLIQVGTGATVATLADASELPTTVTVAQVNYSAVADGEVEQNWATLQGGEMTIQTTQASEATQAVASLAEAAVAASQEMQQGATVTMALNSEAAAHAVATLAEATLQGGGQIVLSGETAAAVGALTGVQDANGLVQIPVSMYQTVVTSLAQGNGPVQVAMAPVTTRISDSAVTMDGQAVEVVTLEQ

Assay [7] can be described thus: ATG_NFI_CIS: Attagene CIS-FACTORIAL HepG2 Assay for human Nuclear Factor I (NFI) (AID 2282989). As to conditions: HepG2 cis-regulatory reporter, NFI response element transcription; actives raise or lower the signal. In a few lines:
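After transient transfection of HepG2 with cis-promoter reporter constructs and 24 h dosing, RNA is reverse-transcribed, amplified, 6-FAM end-labelled and HpaI-digested before capillary analysis. Bidirectional curve fitting against DMSO.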

Assay [8] concerns the target Myc proto-oncogene protein (Homo sapiens) (UniProt P01106). The experiment in a line: ATG_Myc_CIS: Attagene CIS-FACTORIAL HepG2 Assay for human Myelocytomatosis (Myc) Proto-Oncogene Transcription Factor (AID 2282990). The conditions noted are these: HepG2, Attagene cis-reporter transcription factor activity; actives raise or lower the signal. The essentials: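 Transiently transfected HepG2 cells bearing cis-promoter reporter units for endogenous transcription factors; 24 h exposure. Reporter mRNA measured by RT-PCR, 6-FAM primer extension, HpaI cut and capillary electrophoresis; bidirectional fit relative to DMSO.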

A short description of assay [9]: ATG_NF_kB_CIS: Attagene CIS-FACTORIAL HepG2 Assay for human Nuclear Factor Kappa B (NF-kB) (AID 2282991). The conditions noted are these: HepG2 Attagene cis-factorial NF-kB reporter mRNA; actives raise or lower the signal. In a few lines: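 HepG2 cells transiently transfected with multiplexed cis-element reporter units measuring endogenous transcription factor activity; reporter mRNA read 24 h after dosing by RT-PCR, fluorescent labelling, HpaI digestion and capillary electrophoresis. Bidirectional fit against DMSO baseline.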

The nature of assay [10]: ATG_NRF2_ARE_CIS: Attagene CIS-FACTORIAL HepG2 Assay for human Nuclear Factor Erythroid 2 Related Factor 2 (NFR2) response to Antioxidant Response Elements (ARE) (AID 2282992). The conditions noted are these: HepG2 Attagene ARE/NRF2 reporter, transcription factor activity; actives raise or lower the signal. The essentials:
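Transient MRTU transfection of HepG2; 24 h compound exposure; TriZol RNA, RT with oligo(dT), PCR, 6-FAM primer extension, HpaI cut, CE. Bidirectional fit vs DMSO.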

Assay [11] in a line: ATG_Oct_MLP_CIS: Attagene CIS-FACTORIAL HepG2 Assay for human Octamer-Binding Transcription Factor (Oct) (AID 2282993). The conditions noted are these: HepG2 Attagene cis-factorial Oct reporter, mRNA; actives raise or lower the signal. The essentials:
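Cells of the HepG2 line express promoter-controlled reporter sequences whose mRNA levels, after 24 h treatment, are measured by RT-PCR and capillary electrophoresis. Increases and decreases are scored relative to DMSO.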

The target in assay [12] is Cellular tumor antigen p53 (Homo sapiens) (UniProt P04637). Description: ATG_p53_CIS: Attagene CIS-FACTORIAL HepG2 Assay for human p53 Transcription Factor (AID 2282994). As to conditions: HepG2 p53 cis-element reporter, Attagene mRNA; actives raise or lower the signal. In a few lines:
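HepG2, transient MRTU transfection (cis promoter elements, endogenous TFs); 24 h dosing; RNA isolation, RT-PCR, 6-FAM primer extension, HpaI digest, CE fluorescence; bidirectional fit vs DMSO.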

Assay [13] addresses Oxysterols receptor LXR-beta (Homo sapiens) (UniProt P55055). Description: ATG_LXRb_TRANS: Attagene TRANS-FACTORIAL HepG2 Assay for human Liver X Receptor beta (LXRb) (AID 2282981; active = hit-call score of the fitted dose curve at least 0.9, where 1 is the maximum). As to conditions: HepG2 Attagene TRANS GAL4-LXRb reporter, mRNA. The essentials: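 Gain-of-signal mRNA reporter endpoint, DMSO as negative control. Transiently transfected HepG2 cells carrying the NR-Gal4 chimera and GAL4-UAS reporter units were treated 24 h; transcripts quantified by RT-PCR and capillary electrophoresis fluorescence.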

In assay [14] the target is Hepatocyte nuclear factor 4-alpha (Homo sapiens) (UniProt P41235). The experiment in a line: ATG_HNF4a_TRANS: Attagene TRANS-FACTORIAL HepG2 Assay for human Hepatocyte Nuclear Factor 4 alpha (HNF4a) (AID 2282982; active = hit-call score of the fitted dose curve at least 0.9, where 1 is the maximum). As to conditions: HepG2 HNF4a transactivation reporter, mRNA readout. In a few lines: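 Gain-of-signal mRNA induction, relative to DMSO vehicle, was read after 24 h compound treatment of HepG2 cells bearing transfected GAL4-UAS reporters. Detection used RT-PCR, 6-FAM primer extension and capillary electrophoresis.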
Sequence of Hepatocyte nuclear factor 4-alpha (Homo sapiens) (P41235 whole entry, looked up, the tested form may be a part): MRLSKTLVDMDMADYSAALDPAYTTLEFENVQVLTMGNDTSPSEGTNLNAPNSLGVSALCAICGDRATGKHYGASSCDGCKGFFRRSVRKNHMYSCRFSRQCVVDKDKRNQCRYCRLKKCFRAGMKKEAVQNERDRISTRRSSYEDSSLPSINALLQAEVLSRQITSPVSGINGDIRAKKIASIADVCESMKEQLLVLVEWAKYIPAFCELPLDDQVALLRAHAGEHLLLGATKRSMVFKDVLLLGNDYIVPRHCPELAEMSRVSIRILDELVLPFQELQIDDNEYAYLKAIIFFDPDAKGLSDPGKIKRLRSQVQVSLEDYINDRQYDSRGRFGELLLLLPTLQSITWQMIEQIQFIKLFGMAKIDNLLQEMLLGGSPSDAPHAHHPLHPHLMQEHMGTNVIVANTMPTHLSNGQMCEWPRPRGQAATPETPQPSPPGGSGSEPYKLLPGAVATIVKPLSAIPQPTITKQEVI

The nature of assay [15]: BSK_3C_TissueFactor: BioMAP Diversity Plus: 3C Assay for Tissue Factor Biomarker Activity (AID 2282997). As to conditions: BioMAP 3C HUVEC, tissue factor biomarker readout; actives raise or lower the signal. The essentials:
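Values derive from bidirectional curve fitting against DMSO of Tissue Factor ELISA signals, taken 24 h after dosing primary human umbilical vein endothelial cells.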

The nature of assay [16]: BSK_3C_uPAR: BioMAP Diversity Plus: 3C Assay for Urokinase-type plasminogen activator receptor (uPAR) Biomarker Activity (AID 2282998). As to conditions: BioMAP 3C HUVEC, uPAR biomarker ELISA; actives raise or lower the signal. The essentials: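 Endothelial primary cells of human umbilical vein origin received test chemical; 24 h later uPAR was assayed by ELISA. Fitting was bidirectional, DMSO as negative control.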
(In an ELISA, binding on a coated surface is turned into a signal by an enzyme label.)

Assay [17] in a line: BSK_3C_VCAM1: BioMAP Diversity Plus: 3C Assay for Vascular cell adhesion molecule 1 (VCAM1) Biomarker Activity (AID 2282999). As to conditions: BioMAP 3C HUVEC, VCAM1 ELISA, cytokine-stimulated; actives raise or lower the signal. In a few lines:
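Human umbilical vein endothelial cells (3C system), biomarker read by ELISA 24 h after dosing; bidirectional fit against DMSO baseline. Cytotoxicity tracked by SRB total-protein staining in parallel cultures at biomarker time.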

Assay [18] has as its target Estrogen-related receptor gamma (Homo sapiens) (UniProt P62508). The experiment in a line: ATG_ERRg_TRANS: Attagene TRANS-FACTORIAL HepG2 Assay for human Estrogen-Related Receptor gamma (ERRg) (AID 2282977; active = hit-call score of the fitted dose curve at least 0.9, where 1 is the maximum;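 also: hits increase reporter signal over DMSO so potencies reflect activators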). The conditions noted are these: HepG2 Attagene TRANS reporter, ERRg transactivation. In a few lines: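 HepG2 cells transiently transfected with multiplexed GAL4-UAS reporter units and chimeric NR-Gal4 constructs were exposed to test chemicals for 24 h. Reporter mRNA was measured by RT-PCR, 6-FAM primer extension, HpaI digestion and capillary electrophoresis; gain-of-signal versus DMSO.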

A short description of assay [19]: ATG_M_06_TRANS: Attagene TRANS-FACTORIAL HepG2 Assay for M06 Transcription Factor (Internal Marker) (AID 2282983; active = hit-call score of the fitted dose curve at least 0.9, where 1 is the maximum). As to conditions: HepG2 Attagene TRANS M06 internal marker reporter. In a few lines: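 Measured by capillary electrophoresis of fluorescently labelled RT-PCR products, this endpoint reflects reporter mRNA in HepG2 cells harbouring exogenous NR-GAL4 reporter constructs after 24 h exposure, with DMSO as baseline.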

Assay [20] is described as follows: ATG_M_32_TRANS: Attagene TRANS-FACTORIAL HepG2 Assay for M32 Transcription Factor (Internal Marker) (AID 2282984; active = hit-call score of the fitted dose curve at least 0.9, where 1 is the maximum;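 also: transcript level of a background control reporter unit measured by RT-PCR and capillary electrophoresis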). As to conditions: HepG2 Attagene TRANS M32 internal marker reporter. The essentials: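 Capillary electrophoresis of 6-FAM-labelled reporter fragments gives the signal; data fitted for gain over DMSO negative control. Source: HepG2 cells bearing transient multiple reporter transcription units, 24 h exposure.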

Values joined by “and” are separate entries in the source; they are usually repeats but may differ in a detail not shown here. Identical values can stand only once. Records with an inconclusive call do not appear. A structure can be active in one record and inactive in another. Active and inactive are the calls of the source. The calls were made as follows, unless noted: active = hit-call score of the fitted dose curve at least 0.9, where 1 is the maximum; inactive = score below 0.9.

Broadly, the AC50 is the midpoint of the concentration-response curve, whichever way the signal moves.

Sequence of Bile acid receptor (Homo sapiens) (Q96RI1 whole entry, looked up, the tested form may be a part): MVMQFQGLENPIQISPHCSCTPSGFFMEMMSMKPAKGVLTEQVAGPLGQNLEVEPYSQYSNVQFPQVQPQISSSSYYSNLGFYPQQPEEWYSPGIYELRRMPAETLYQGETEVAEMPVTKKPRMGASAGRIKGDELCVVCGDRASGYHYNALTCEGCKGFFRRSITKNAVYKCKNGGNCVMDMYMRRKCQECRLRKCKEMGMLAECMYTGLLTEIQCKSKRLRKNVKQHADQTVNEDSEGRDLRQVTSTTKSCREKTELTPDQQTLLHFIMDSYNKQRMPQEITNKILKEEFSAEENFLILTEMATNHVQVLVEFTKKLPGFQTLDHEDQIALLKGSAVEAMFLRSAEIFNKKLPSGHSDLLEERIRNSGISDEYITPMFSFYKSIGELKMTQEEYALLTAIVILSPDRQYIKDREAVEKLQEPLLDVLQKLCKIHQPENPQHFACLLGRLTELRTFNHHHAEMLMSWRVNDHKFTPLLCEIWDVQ
Sequence of Oxysterols receptor LXR-alpha (Homo sapiens) (Q13133 whole entry, looked up): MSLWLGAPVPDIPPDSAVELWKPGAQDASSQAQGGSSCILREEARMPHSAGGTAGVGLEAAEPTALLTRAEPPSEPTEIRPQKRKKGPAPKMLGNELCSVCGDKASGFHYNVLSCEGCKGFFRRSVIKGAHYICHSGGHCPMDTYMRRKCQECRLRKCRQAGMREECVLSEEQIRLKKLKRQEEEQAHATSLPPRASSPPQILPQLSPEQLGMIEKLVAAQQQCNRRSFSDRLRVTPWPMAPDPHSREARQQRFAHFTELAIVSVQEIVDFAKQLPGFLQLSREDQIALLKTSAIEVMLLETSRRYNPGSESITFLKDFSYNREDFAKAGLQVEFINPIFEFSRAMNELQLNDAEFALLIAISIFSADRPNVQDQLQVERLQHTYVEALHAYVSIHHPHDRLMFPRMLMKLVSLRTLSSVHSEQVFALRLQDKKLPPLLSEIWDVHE
Sequence of Transcriptional activator Myb (Homo sapiens) (P10242 whole entry, looked up): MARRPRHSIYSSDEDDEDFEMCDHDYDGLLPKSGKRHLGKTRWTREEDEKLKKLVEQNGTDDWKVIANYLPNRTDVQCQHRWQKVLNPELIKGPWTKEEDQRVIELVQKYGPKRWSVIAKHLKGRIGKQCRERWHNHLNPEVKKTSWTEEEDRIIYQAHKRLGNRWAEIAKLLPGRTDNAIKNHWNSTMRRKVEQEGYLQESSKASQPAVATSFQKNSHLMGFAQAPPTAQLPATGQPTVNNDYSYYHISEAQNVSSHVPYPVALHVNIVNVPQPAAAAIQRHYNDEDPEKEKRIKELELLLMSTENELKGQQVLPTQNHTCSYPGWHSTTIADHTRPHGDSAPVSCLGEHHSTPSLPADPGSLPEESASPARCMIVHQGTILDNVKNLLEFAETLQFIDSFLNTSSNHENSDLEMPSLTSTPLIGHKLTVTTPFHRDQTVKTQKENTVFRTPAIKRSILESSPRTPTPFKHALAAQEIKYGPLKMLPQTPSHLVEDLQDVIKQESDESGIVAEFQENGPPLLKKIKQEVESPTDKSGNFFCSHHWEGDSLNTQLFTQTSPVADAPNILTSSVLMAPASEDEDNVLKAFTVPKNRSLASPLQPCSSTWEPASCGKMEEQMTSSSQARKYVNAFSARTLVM
Sequence of Oxysterols receptor LXR-beta (Homo sapiens) (P55055 whole entry, looked up, the tested form may be a part): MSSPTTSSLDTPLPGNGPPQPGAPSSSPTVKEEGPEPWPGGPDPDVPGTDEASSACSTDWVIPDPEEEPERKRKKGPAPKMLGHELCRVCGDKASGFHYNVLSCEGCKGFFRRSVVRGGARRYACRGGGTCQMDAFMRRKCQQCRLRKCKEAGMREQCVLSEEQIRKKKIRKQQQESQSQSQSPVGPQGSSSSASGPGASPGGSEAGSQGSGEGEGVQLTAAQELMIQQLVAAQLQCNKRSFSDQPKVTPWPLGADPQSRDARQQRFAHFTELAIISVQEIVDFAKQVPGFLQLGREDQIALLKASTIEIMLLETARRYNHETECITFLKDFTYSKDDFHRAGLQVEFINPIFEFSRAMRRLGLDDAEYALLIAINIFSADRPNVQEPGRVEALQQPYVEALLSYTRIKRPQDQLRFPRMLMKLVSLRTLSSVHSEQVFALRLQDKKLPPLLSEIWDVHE
Sequence of Cellular tumor antigen p53 (Homo sapiens) (P04637 whole entry, looked up): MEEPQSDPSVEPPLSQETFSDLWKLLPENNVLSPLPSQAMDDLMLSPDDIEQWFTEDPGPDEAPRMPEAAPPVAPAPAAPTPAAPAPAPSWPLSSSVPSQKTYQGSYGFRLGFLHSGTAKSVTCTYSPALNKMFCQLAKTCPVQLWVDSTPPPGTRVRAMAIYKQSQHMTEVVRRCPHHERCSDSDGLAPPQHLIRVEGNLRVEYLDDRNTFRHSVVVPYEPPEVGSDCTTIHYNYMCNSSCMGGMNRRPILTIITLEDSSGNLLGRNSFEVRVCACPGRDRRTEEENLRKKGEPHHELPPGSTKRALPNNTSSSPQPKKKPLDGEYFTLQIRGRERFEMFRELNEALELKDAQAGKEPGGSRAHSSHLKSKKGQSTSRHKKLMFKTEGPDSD

On to `OC[C@H]1O[C@@H](O[C@H]2[C@H](O)[C@@H](O)[C@H](O)O[C@@H]2CO)[C@H](O)[C@@H](O)[C@H]1O`, for which the result in [1], in assay [2], in assay [3], in [4], in assay [5] and in assay [6] was inactive. For the same compound, the call in [7], in assay [8], in assay [9], in assay [10], in assay [11] and in assay [12] was inactive.

In the case of `CC=CC(=O)C1=C(C)C=CCC1(C)C`, the outcome in assay [1], in assay [2], in assay [3], in assay [13], in assay [14] and in [4] was inactive. Moreover, the compound was classed as inactive in assay [5], in assay [6], in [8], in assay [9], in assay [10] and in assay [11]. The result in [12], in assay [15], in assay [16] and in assay [17] was inactive.

`CCCOC(=O)CC`: the compound was called inactive in [1], in assay [3], in [13], in assay [14], in assay [4] and in assay [5]. In addition, the outcome in [6], in [7], in assay [8], in assay [10] and in [11] was inactive.

For the compound `NS(=O)(=O)c1cc(C(=O)O)c(NCc2ccco2)cc1Cl`, the result in assay [18], in [19], in [20], in assay [5], in [8] and in assay [11] was inactive.

`CC(O)CN` (stereo unspecified): the result in assay [1], in assay [3], in assay [13], in assay [14], in assay [4] and in assay [5] was inactive. Further, the compound was called inactive in assay [6], in assay [8], in assay [9], in assay [10] and in [11].

Regarding `CC(C)C(=O)OCC=Cc1ccccc1`, the call in [1], in assay [2], in assay [14], in [20], in [4] and in [6] was inactive. Further, the call in [7], in assay [8], in assay [9], in [11] and in assay [12] was inactive. The AC50 in assay [10] was 59.3 µM (active).

On to `COc1ccccc1O`, for which the result in assay [1], in assay [2], in assay [3], in [13], in assay [6] and in [7] was inactive. Moreover, the outcome in assay [8], in [9], in [10], in assay [11] and in assay [12] was inactive.

With `C#C[C@]1(O)CC[C@H]2[C@@H]3CCc4cc(O)ccc4[C@H]3CC[C@@]21C`, the result in assay [1], in [3], in [13], in [14], in assay [4] and in assay [6] was inactive. For the same compound, the compound was called inactive in [8], in [9], in assay [10], in assay [11], in [12] and in [17]. Moreover, the AC50 in [6] was 152 µM (active) and 138 µM (active); in assay [8] it was 146 µM (active) and 61.6 µM (active); in assay [9], 162 µM (active); in assay [10], 187 µM (active); in [11], 27.1 µM (active) [middle of 4 runs]; in [12], 30 µM (active) [middle of 4 runs]. The AC50 in assay [15] was 5.38 µM (active); in assay [16], 6.34 µM (active).

`C=C(C)C(=O)OCCOCCOC(=O)C(=C)C`: the result in assay [18], in assay [5], in assay [6], in assay [8], in [9] and in assay [10] was inactive. Also, the call in assay [11] was inactive.
